Values joined by “and” are separate entries in the source; they are usually repeats but may differ in a detail not shown here. Equal values may be shown once. Active and inactive are the calls of the source.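 The calls were made as follows, unless noted: active = thallium flux through the channel raised or lowered by more than 3 SD from vehicle-only wells, actives on both sides; inactive = the rest.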

Here are results for 4 molecules from PubChem BioAssay.

The nature of test [1]: stimulators of nuclear beta-catenin in C2C12, primary screen, imaging, WNT3A-conditioned medium, mouse C2C12, NPC library (AID 1117326; in the data active = nuclear beta-catenin stimulation mostly above about 4.2%, no sharp cut-off; inactive = mostly below about 10%). As to conditions: stronger effect = higher value.
Test [2] in a line: stimulators of insulin release from INS-1E, primary screen, cell-based, 5 mM glucose, NPC library (AID 1117329;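 active = compound raises insulin release from rat beta cells at 5 mM glucose, no numeric limit stated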). As to conditions: rat INS-1E insulin secretion, at 10 µM, stronger effect = higher value.
Test [3] is described as follows: growth inhibition of GSK3B-pretreated HCT116 cells – cell-based, CellTiter-Glo, 0.2 to 20 µM (AID 1117336;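 active = compounds lowering colon cancer cell viability after pretreatment blocking the GSK3B kinase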). As to conditions: HCT116 viability after GSK3B inhibitor, at 20 µM, stronger effect = higher value. Background: Cellular ATP, detected with luciferase, serves as a proxy for viable cell number.
A short description of test [4]: inhibition of endothelial tube formation, primary screen, imaging, VEGF stimulated, CD31 staining, tube area, NPC library (AID 1117340;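 active = compound that reduces growth-factor-driven endothelial tube area in a mixed cell culture, no cutoff stated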). The note with it: VEGF-stimulated ADSC/ECFC co-culture, at 10 µM, stronger effect = higher value.
A short description of test [5]: glucagon-like peptide 1 release enhancers, primary assay, NCI-H716 cell line, NPC library (AID 1117341;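 active = compound raises GLP1 secretion from the human gut endocrine cells, with no numeric limit stated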). As to conditions: NCI-H716 cells, at 10 µM, stronger effect = higher value.
Test [6] is described as follows: HCT116 colon cancer cell growth inhibition, primary screen, CellTiter-Glo luminescence, NPC library (AID 1117342;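 active = compounds that lower survival of HCT116 colon cancer cells in the luminescence readout, no numeric limit stated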). As to conditions: at 20 µM (top of the series).
The nature of test [7]: CellTiter-Glo luminescent readout of SW480 viability loss, NPC library primary (AID 1117343;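 active = compounds that lower viability of the colon cancer cells in the luminescence readout, with no numeric limit stated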). The note with it: CellTiter-Glo luminescence; at 20 µM (top of the series).
Test [8] is described as follows: decreased DLD-1 cellular survival, CellTiter-Glo luminescent readout, NPC compound collection, primary HTS (AID 1117346;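 active = compounds that lower survival of DLD-1 colon cancer cells in the luminescence readout, no cutoff given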). The note with it: DLD-1 viability, CellTiter-Glo luminescence; at 20 µM (top of the series).
Test [9] has as its target 6-phosphogluconate dehydrogenase, decarboxylating (Homo sapiens) (UniProt P52209). The test is described as follows: 6PGD enzyme inhibitors, primary screen, biochemical, human, recombinant enzyme, NADPH absorbance (AID 1159550;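 active = at least 20% inhibition of 6-phosphogluconate dehydrogenase activity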). The note with it: recombinant 6PGD, NADPH absorbance 341 nm; at 10 µM; stronger effect = higher value.
Test [10] can be described thus: differential killing of epithelial or mesenchymal cells, primary screen, imaging, PC-3E GFP, TEM4-18 mCherry, co-culture (AID 1345086;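 active = compounds killing one labelled cell type while sparing the other, by normalised counts and ratio limits, not self-fluorescent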;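 as to all read-outs here: cells exposed to compound for 72 h before imaging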;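 as to red/green cell ratio (normalised): normalised mesenchymal count divided by normalised epithelial count so high means epithelial killing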). The note with it: imaging cell counts, at 1 µM; for red/green cell ratio (normalised): actives lie on both sides, counts scaled to control wells, 1 = unselective.
Test [11] can be described thus: survival rescue of mitochondrial mutant cells in low glucose, primary screen, MELAS cybrids, Rieske KO mouse fibroblasts, CellTiter-Glo (AID 1508586;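 active = mean z-score across replicates of 1.96 or higher in either the MELAS or the Rieske mutant cell line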;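 also: z relative to plate mean and SD of compound and empty wells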).
The target in test [12] is NAD(+) hydrolase SARM1 (Homo sapiens) (UniProt Q6SZW1). The test is described as follows: SARM1 TIR NADase inhibitors, cell lysate, NAD-Glo luminescence (AID 1508614;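 active = compound whose remaining NAD level is above about 45 nM, limit read from the data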;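 also: higher remaining NAD means stronger inhibition of SARM1 NADase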). As to conditions: SAM-TIR HEK293T lysate NADase, at 1 µM, stronger effect = higher value.
NAD(+) hydrolase SARM1 (Homo sapiens), sequence (Q6SZW1 whole entry, looked up, the tested form may be a part): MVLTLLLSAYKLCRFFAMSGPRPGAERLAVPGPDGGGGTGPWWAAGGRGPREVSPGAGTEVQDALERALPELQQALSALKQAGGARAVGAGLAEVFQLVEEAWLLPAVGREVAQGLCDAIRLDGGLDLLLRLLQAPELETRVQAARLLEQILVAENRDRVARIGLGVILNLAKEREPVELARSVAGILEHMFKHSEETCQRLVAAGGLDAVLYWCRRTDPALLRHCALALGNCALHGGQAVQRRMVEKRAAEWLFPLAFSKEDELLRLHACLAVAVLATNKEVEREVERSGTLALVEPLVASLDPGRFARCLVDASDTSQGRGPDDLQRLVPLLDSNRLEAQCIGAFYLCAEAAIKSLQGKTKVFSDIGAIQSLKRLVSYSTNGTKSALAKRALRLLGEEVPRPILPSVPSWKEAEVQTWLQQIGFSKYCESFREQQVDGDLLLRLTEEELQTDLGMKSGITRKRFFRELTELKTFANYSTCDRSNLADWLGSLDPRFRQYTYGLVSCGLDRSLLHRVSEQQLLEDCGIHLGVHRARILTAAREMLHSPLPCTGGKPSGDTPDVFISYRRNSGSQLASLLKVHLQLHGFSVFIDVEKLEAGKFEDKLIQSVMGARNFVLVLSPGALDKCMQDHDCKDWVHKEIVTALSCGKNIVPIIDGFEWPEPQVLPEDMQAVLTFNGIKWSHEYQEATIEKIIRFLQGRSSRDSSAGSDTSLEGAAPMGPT
In test [13] the target is Mitogen-activated protein kinase 7 (Homo sapiens) (UniProt Q13164). The test is described as follows: ERK5 transactivation activators in reporter cells, primary screen, cell-based, HTS (AID 1508626;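 active = luciferase signal above three times the same-plate solvent-only control wells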;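 also: luciferase driven by Gal4-ERK5 fusion binding five Gal4 sites before minimal TATA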). As to conditions: HeLa Gal4-ERK5 transactivation, 18 h, at 5 µM, stronger effect = higher value.
Mitogen-activated protein kinase 7 (Homo sapiens), sequence (Q13164 whole entry, looked up, the tested form may be a part): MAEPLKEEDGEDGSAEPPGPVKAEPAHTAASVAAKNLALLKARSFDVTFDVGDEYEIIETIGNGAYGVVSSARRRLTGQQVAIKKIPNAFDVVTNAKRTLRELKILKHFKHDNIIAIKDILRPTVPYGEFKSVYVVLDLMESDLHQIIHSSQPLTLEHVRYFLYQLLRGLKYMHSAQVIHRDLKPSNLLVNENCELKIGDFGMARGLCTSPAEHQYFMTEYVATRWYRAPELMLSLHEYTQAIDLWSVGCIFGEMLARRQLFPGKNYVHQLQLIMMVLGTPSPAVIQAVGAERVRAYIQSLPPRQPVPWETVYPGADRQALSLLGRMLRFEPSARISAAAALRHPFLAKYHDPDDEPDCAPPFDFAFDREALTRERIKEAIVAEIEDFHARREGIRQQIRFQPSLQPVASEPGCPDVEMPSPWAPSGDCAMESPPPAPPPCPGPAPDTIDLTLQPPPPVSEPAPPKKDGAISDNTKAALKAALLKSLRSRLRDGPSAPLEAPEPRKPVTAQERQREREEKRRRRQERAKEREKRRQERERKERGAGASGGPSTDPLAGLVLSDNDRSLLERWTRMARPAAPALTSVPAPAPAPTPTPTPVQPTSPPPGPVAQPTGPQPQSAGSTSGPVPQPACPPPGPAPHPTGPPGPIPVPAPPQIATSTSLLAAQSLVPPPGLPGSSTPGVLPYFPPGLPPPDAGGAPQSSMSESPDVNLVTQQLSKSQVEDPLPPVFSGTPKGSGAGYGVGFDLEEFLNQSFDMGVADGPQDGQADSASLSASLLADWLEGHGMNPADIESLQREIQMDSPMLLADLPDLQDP
For the next test, the system named is F380Y. The test is described as follows: modulators of BK channel variants, profiling panel, selectivity assay, cell-based, U2OS BacMam, thallium flux, beta subunits (AID 1259406).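 Also: initial slope of Thallos dye fluorescence rise after thallium is added; log ratio against the mean of 0.3% DMSO vehicle wells on the same plate.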 The note with it: at 30 µM.
The next test relates to F380Y/beta2Delta. Described as above. The note with it: at 30 µM.
For test [14], the target named is Calcium-activated potassium channel subunit alpha-1 (Homo sapiens) + Leucine-rich repeat-containing protein 26 (Homo sapiens) (UniProt Q12791+Q2I0M4). The description is as above. The note with it: F380Y/Slo1WT/gamma1, at 30 µM.
Calcium-activated potassium channel subunit alpha-1 (Homo sapiens) + Leucine-rich repeat-containing protein 26 (Homo sapiens), sequence (Q2I0M4 whole entry, looked up, one chain of several): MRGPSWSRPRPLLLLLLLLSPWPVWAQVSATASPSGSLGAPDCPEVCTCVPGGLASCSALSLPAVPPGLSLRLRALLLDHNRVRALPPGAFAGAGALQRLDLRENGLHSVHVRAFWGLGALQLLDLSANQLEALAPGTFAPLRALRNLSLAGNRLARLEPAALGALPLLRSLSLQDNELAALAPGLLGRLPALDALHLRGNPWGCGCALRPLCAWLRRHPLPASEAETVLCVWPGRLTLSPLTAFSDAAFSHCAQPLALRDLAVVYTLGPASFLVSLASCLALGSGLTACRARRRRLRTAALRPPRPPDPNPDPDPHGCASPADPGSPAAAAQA
Another test concerns R275C. Described as above. The note with it: at 30 µM.
In another test the test system is R275C/beta1. The test is described as above. As to conditions: at 30 µM.
A further test concerns R275C/beta2Delta. The test is described as above. The note with it: at 30 µM.
[15] abbreviates: measured here: epithelial PC-3E GFP cell survival.
The mark [16] stands for this setting: measured here: mesenchymal TEM4-18 mCherry cell survival.
[17] abbreviates: MELAS cybrid survival, CellTiter-Glo 48 h, stronger effect = higher value.
Where [18] appears, read: Rieske KO mouse fibroblast survival, CellTiter-Glo 72 h.

6-phosphogluconate dehydrogenase, decarboxylating (Homo sapiens), sequence (P52209 whole entry, looked up): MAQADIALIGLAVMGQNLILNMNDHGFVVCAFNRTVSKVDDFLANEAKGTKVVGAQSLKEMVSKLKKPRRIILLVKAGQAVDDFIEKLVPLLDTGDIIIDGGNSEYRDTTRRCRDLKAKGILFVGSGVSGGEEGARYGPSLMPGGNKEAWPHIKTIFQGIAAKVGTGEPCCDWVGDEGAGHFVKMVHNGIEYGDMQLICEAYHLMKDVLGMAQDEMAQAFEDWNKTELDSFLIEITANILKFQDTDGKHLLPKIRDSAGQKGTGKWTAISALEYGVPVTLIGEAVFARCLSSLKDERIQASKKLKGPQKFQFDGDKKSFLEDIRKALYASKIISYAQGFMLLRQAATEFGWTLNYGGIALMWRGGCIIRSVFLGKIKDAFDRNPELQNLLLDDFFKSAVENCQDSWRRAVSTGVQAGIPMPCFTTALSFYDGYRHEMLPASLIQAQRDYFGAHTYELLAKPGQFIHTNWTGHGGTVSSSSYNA

One may read the inhibition as the drop in the measured response relative to a control, in per cent. Take `CN(C)CCOC(C)(c1ccccc1)c1ccccn1` (configuration not stated): the nuclear beta-catenin stimulation was 1.1% (inactive) in [1] (at 10 µM) and -0.9% in test [1] (stimulation, at 2 µM). Moreover, the insulin secretion stimulation in test [2] is 11.2% (inactive). Moreover, in [3], the viability decrease was 7.4% (inactive). For the same molecule, the tube area decrease in [4] is -15.5% (inactive). The GLP1 secretion stimulation in [5] was 1% (inactive). In addition, in [6], the inhibition of viability was 22.7% (inactive). Besides, the viability decrease (inhibition) is 28.1% (inactive) in [7] and -4.8% (inactive) in test [8]. Also, in [9], the inhibition was 1.67% (inactive). Further, the red/green cell ratio (normalised) in [10] was 1.11 (inactive). Besides, the results for the normalised cell number in [10] (setting [15]) and in test [10] (setting [16]) were 1.38 and 1.53, respectively. Further, the z-score in test [11] (setting [17]) was 0.438 (inactive) and -0.212 (inactive) and 0.265 (inactive); in [11] (setting [18]) it was -0.4 and -0.135 and 0.109. Also, the remaining NAD in [12] was 10 nM (inactive). Moreover, the luciferase signal in test [13] is 124 AU (inactive). The log fold change Tl+ flux in the test with F380Y is -0.0291 (inactive); in the test with F380Y/beta2Delta it was -0.0218 (inactive); in test [14] it was -0.0144 (inactive); with R275C, -0.00524 (inactive); in the test on R275C/beta1, -0.0059 (inactive); in the test on R275C/beta2Delta, -0.00567 (inactive).

On to `Cc1ccc(Cl)c(Nc2ccccc2C(=O)O)c1Cl`, for which the nuclear beta-catenin stimulation was 0.5% (inactive) in test [1] (at 10 µM) and 1.2% in test [1] (stimulation, at 2 µM). Besides, the insulin secretion stimulation in test [2] is -1.1% (inactive). Also, the viability decrease in [3] was 8.4% (inactive). Besides, the tube area decrease in test [4] is 22.9% (inactive). Besides, the GLP1 secretion stimulation in [5] is 5% (inactive). For the same molecule, the inhibition of viability in test [6] is 35.8% (inactive). The viability decrease (inhibition) is 58.5% (active) in [7] and 78.5% (active) in test [8]. Also, in test [9], the inhibition was 7.02% (inactive). In test [10], the red/green cell ratio (normalised) is 0.98 (inactive). Also, the normalised cell number in [10] (setting [15]) was determined as 0.92; in test [10] (setting [16]) it was 0.9. Besides, the z-score is -0.277 (inactive) and 0.657 (inactive) in test [11] (setting [17]); -0.131 and 0.573 in test [11] (setting [18]). In addition, the remaining NAD in test [12] is 10 nM (inactive). For the same molecule, in test [13], the luciferase signal was 48 AU (inactive). Moreover, the log fold change Tl+ flux in the test with F380Y was 0.212 (active); in the test on F380Y/beta2Delta, 0.243 (active); in test [14], 0.122 (active); in the test on R275C, 0.0346 (inactive); in the test with R275C/beta1 it was 0.34 (active); with R275C/beta2Delta, 0.336 (active).

For the molecule `CC(CN1c2ccccc2Sc2ccccc21)N(C)C` (configuration not stated), the nuclear beta-catenin stimulation in [1] (at 10 µM) was 0% (inactive); in test [1] (stimulation, at 2 µM) it was -0.4%. Moreover, the insulin secretion stimulation in test [2] is 7.9% (inactive). Also, the viability decrease in test [3] was 28.6% (inactive). The tube area decrease in test [4] was 14.2% (inactive). The GLP1 secretion stimulation in test [5] is 5.7% (inactive). For the same molecule, the inhibition of viability in test [6] is 76.9% (active). The viability decrease (inhibition) in [7] was 110% (active); in [8], 28.8% (inactive). Also, the inhibition in test [9] is 7.15% (inactive). Further, the red/green cell ratio (normalised) in test [10] was 0.9 (inactive). For the same molecule, the normalised cell number in test [10] (setting [15]) stood at 1.17; in test [10] (setting [16]), 1.05. Further, the z-score was -0.251 (inactive) and 0.0297 (inactive) and -0.48 (inactive) in test [11] (setting [17]); -0.152 and -0.842 and 0.0934 in test [11] (setting [18]). Besides, in [12], the remaining NAD was 10 nM (inactive). For the same molecule, the luciferase signal in [13] is 144 AU (inactive). The log fold change Tl+ flux in the test with F380Y is 0.2 (active); with F380Y/beta2Delta, 0.393 (active); in test [14], -0.00524 (inactive); in the test on R275C it was -0.00748 (inactive); in the test on R275C/beta1, 0.305 (active); in the test on R275C/beta2Delta, 0.176 (active).

In the case of `CN(C)C(=O)Oc1ccc[n+](C)c1`, the nuclear beta-catenin stimulation in [1] (at 10 µM) was 0.1% (inactive); in test [1] (stimulation, at 2 µM), 10.5%. Besides, the insulin secretion stimulation in test [2] is 0.95% (inactive). The viability decrease in test [3] is 10.7% (inactive). In addition, the tube area decrease in [4] was -21.1% (inactive). In addition, the GLP1 secretion stimulation in [5] is -3.2% (inactive). For the same molecule, the inhibition of viability in test [6] is -1% (inactive). The viability decrease (inhibition) in [7] was -8.3% (inactive); in [8] it was -12.1% (inactive). The inhibition in test [9] is -7.31% (inactive). For the same molecule, the red/green cell ratio (normalised) in [10] was 1.32 (inactive). Besides, the normalised cell number is 1.15 in test [10] (setting [15]) and 1.53 in test [10] (setting [16]). Besides, the z-score was 0.178 (inactive) and 0.175 (inactive) in test [11] (setting [17]); 0.0482 and -0.383 in test [11] (setting [18]). In test [12], the remaining NAD was 10 nM (inactive). Moreover, the luciferase signal in [13] was 48 AU (inactive). Also, the log fold change Tl+ flux in the test with F380Y is -0.00126 (inactive); in the test with F380Y/beta2Delta it was -0.0385 (inactive); in test [14], 0.0382 (inactive); with R275C, -0.0114 (inactive); in the test with R275C/beta1, -0.0401 (inactive); in the test on R275C/beta2Delta it was 0.0292 (inactive).
